From the supplement of paper PMC11732987, “Enantioselective OTUD7B fragment discovery through chemoproteomics screening and high-throughput optimisation” (Communications Chemistry, 2025)

Columns and labels:
Test in all cases: log2 ratio of Biotin-Ahx-Ub-VS probe labelling (fragment/DMSO); higher = less target engagement (more negative = stronger competition), active = hit call of the paper (q ≤ 0.05, log2 ratio ≤ -1)
Settings in all cases: compound concentration: 200 uM; treatment time: 3 h
USP34 = USP34 (UniProt Q70CQ2)
Sequence of USP34 (Q70CQ2 whole entry, the tested form may be a part): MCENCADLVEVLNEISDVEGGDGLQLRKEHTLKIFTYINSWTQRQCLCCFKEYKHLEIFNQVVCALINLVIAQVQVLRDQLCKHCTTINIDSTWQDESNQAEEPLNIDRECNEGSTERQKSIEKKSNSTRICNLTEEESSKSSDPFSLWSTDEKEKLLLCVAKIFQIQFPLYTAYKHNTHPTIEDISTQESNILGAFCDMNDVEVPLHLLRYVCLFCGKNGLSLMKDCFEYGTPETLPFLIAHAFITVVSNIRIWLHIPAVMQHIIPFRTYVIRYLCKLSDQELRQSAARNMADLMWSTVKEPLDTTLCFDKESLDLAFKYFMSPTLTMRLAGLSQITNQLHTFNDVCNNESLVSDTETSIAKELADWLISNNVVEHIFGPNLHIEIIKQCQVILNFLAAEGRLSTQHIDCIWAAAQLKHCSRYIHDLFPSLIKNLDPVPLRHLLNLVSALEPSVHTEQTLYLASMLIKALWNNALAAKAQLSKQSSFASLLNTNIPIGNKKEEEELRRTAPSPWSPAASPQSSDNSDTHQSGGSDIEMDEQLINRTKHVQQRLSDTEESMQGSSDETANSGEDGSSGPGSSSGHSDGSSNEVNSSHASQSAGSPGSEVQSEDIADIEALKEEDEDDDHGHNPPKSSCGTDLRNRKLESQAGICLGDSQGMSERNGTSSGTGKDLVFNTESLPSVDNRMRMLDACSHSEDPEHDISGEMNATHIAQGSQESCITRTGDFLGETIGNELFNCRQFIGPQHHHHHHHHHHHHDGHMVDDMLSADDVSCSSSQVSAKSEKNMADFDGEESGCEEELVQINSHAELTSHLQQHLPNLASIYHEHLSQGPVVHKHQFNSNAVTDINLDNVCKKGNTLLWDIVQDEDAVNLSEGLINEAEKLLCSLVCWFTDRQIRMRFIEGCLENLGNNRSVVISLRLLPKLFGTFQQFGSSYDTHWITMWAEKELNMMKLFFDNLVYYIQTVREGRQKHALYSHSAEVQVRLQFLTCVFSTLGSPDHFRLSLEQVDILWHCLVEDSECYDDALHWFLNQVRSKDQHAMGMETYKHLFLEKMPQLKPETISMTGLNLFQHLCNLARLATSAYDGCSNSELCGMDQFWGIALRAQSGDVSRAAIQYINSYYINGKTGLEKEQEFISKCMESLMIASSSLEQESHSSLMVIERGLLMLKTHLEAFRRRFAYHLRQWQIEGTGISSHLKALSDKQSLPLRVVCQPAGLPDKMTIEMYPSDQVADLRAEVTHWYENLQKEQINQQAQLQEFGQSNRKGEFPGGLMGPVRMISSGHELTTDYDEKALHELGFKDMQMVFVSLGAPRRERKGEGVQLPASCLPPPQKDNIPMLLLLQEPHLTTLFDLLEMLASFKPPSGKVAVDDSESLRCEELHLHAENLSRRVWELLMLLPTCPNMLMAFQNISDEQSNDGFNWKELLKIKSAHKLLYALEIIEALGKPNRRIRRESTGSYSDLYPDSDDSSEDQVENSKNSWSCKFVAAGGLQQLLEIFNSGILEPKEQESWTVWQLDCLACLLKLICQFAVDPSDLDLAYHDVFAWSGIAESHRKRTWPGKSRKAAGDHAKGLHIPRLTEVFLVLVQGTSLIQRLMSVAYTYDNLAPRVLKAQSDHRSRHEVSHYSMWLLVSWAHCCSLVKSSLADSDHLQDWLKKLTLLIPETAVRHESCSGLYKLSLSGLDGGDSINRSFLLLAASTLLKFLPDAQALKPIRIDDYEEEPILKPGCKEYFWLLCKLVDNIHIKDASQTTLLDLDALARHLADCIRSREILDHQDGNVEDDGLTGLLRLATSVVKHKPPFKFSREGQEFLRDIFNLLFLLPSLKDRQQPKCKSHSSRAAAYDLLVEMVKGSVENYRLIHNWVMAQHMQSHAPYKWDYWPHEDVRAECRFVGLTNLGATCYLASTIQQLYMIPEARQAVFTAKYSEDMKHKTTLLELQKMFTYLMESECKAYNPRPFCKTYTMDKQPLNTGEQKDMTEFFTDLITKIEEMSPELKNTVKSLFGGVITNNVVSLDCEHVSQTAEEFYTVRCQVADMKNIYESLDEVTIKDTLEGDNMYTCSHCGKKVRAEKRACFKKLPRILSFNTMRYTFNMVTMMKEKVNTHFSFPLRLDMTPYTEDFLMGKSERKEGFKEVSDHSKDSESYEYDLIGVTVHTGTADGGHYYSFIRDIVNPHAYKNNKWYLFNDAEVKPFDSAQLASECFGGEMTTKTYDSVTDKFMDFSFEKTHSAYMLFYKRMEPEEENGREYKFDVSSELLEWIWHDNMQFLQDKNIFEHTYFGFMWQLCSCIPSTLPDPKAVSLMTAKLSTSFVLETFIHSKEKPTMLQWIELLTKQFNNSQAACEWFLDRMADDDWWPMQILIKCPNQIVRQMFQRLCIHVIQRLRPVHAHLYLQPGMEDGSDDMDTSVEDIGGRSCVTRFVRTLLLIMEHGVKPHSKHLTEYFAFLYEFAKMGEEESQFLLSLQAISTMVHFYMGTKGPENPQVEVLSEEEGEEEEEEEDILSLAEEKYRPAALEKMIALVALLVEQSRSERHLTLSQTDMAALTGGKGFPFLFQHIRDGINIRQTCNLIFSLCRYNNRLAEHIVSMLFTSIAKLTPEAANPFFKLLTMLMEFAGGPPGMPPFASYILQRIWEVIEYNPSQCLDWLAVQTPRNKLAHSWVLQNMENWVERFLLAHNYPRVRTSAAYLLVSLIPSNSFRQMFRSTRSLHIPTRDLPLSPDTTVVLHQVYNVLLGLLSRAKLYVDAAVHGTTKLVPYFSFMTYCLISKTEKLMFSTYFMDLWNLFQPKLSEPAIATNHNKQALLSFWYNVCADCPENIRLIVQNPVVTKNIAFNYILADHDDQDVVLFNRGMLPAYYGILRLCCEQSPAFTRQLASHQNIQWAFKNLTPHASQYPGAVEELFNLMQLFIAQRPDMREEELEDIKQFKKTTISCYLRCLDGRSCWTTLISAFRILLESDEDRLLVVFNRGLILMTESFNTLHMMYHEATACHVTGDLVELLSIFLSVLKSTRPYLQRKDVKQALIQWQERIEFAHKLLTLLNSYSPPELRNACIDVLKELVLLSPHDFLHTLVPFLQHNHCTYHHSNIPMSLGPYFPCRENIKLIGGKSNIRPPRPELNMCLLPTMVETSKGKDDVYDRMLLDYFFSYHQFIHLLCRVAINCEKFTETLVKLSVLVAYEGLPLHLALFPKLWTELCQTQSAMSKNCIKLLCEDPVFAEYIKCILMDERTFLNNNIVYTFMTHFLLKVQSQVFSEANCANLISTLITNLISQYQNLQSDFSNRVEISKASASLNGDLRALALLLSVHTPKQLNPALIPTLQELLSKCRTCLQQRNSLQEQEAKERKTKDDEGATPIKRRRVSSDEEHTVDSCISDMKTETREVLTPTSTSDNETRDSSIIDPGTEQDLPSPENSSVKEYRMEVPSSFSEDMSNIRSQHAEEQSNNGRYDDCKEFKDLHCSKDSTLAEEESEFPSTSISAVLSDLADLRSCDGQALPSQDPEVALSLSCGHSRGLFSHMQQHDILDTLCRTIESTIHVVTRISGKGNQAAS
Procedure, shortened: (§1)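 Labelled DUBs from HEK293T lysate were NeutrAvidin-enriched, digested with LysC and trypsin, and run by diaPASEF LC-MS/MS. Before that, each 495 µg sample in Tris/CHAPS/IGEPAL buffer with protease inhibitors was treated in triplicate with fragment at 200 µM or vehicle for 3 h, then with Biotin-Ahx-Ub-VS at 0.5 µM final for 1 h. Values are average log2 ratios of fragment over vehicle by unpaired t-test, based on global-median-normalised Spectronaut label-free quantities from proteins with ≥2 unique peptides.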

USP36 = target: T1, USP36 (UniProt Q9P275)
T1 sequence (whole entry): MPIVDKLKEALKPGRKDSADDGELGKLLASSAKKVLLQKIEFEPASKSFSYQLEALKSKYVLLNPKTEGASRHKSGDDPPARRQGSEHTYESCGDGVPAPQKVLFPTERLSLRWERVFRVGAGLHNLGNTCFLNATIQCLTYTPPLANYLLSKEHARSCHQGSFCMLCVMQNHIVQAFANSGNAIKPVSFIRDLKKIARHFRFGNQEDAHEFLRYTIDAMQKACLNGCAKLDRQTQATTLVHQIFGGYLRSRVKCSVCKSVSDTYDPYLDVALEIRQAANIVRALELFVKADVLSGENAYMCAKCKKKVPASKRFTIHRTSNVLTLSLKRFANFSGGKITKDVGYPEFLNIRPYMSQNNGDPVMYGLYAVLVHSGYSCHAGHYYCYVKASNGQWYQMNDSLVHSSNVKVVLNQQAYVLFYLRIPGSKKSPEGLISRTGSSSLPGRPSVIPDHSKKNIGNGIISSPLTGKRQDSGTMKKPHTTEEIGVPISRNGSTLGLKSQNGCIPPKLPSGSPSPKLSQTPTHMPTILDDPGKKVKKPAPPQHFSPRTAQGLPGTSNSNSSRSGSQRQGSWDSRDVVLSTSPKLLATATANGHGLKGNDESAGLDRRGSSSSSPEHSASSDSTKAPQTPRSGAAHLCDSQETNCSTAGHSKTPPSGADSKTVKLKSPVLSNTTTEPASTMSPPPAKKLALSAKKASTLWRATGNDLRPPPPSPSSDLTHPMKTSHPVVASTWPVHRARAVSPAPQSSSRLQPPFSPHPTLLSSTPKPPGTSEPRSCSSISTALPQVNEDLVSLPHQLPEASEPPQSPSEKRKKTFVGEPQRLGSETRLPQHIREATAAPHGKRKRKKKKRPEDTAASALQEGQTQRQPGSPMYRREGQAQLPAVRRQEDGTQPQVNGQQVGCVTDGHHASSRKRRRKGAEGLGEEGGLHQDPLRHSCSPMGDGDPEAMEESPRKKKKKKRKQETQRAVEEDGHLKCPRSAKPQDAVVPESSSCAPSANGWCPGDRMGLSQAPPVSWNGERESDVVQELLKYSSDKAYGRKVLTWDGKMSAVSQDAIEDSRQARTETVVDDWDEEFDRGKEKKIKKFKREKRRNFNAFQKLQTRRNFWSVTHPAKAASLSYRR
Procedure, shortened: as §1

USP38 = target: T2, USP38 (UniProt Q8NB14)
T2 sequence (whole entry): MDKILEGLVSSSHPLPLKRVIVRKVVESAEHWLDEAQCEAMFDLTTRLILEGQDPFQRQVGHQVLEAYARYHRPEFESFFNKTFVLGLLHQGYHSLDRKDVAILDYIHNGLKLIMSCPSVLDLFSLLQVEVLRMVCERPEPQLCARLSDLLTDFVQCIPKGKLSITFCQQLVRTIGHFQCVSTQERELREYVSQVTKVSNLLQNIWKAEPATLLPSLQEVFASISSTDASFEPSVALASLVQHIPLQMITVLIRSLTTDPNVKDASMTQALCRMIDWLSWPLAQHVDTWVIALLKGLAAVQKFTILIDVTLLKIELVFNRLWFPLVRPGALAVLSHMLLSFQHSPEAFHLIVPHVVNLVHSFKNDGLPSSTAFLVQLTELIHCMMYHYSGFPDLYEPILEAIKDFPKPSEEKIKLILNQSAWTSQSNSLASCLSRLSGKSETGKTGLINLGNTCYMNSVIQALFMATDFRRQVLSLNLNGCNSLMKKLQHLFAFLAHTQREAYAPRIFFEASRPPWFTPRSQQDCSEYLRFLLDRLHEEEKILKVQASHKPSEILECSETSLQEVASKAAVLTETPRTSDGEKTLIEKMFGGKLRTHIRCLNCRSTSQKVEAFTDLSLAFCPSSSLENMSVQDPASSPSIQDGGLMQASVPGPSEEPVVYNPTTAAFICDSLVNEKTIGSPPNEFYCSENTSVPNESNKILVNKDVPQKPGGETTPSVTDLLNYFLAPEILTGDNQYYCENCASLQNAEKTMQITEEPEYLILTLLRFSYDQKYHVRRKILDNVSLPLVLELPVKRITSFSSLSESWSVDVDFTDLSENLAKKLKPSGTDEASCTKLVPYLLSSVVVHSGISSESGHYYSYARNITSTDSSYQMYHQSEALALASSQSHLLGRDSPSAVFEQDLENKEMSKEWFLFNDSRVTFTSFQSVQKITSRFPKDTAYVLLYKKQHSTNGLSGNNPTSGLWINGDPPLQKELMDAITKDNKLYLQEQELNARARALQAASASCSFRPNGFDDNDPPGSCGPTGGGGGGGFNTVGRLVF
Procedure, shortened: as §1

USP39 = target: T3, USP39 (UniProt Q53GS9)
T3 sequence (whole entry): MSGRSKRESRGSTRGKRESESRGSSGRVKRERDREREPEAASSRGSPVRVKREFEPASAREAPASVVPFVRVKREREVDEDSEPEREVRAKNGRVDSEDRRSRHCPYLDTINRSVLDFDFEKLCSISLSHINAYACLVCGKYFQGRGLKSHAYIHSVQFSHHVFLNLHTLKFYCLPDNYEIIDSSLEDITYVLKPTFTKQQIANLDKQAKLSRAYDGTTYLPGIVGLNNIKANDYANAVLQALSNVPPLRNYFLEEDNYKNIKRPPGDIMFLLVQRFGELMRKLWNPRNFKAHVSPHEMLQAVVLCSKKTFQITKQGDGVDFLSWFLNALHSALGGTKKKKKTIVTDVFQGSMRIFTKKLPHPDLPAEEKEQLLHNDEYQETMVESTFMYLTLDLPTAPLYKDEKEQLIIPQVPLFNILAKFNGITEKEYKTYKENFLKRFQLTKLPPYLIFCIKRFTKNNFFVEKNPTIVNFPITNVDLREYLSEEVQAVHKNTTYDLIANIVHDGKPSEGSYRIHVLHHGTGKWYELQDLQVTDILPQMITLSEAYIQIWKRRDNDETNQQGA
Procedure, shortened: as §1

USP4 = target: T4, USP4 (UniProt Q13107)
T4 sequence (whole entry): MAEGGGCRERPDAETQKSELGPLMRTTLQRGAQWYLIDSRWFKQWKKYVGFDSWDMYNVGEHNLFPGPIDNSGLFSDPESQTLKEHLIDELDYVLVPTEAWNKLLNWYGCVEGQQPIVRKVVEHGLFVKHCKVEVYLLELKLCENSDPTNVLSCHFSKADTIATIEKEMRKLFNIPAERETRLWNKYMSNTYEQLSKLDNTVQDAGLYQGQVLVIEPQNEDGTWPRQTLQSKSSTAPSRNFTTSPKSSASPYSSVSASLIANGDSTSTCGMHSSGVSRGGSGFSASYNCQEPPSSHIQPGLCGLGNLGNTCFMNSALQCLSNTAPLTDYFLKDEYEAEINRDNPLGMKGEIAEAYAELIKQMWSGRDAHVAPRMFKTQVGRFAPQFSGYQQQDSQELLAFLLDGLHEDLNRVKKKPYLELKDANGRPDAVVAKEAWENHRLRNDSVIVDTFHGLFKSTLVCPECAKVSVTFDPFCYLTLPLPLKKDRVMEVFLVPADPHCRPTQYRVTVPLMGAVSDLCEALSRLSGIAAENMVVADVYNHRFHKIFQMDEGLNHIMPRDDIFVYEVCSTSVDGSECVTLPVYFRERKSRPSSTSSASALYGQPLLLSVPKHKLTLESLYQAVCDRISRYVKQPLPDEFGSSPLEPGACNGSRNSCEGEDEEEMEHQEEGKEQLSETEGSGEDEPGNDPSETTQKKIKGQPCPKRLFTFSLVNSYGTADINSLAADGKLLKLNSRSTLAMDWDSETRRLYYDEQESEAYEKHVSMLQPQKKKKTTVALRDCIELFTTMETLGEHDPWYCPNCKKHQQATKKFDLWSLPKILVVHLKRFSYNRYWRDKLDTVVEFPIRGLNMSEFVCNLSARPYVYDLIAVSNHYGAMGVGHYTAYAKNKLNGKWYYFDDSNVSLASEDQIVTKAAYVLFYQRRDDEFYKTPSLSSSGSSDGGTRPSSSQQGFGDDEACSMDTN
Procedure, shortened: as §1

Measured: log2 ratio of Biotin-Ahx-Ub-VS probe labelling

C[C@@H](NC(=O)CCl)c1cccc(C#N)c1
inactive: USP34 -0.444 | USP36 0.00395 | USP38 -0.0294 | USP39 0.198 | USP4 0.0193
